Experimental findings from PubChem BioAssay AID686979 (National Center for Advancing Translational Sciences (NCATS), 2013) are described below.

The campaign covered roughly 420,000 compounds. About 50,000 (12%) were called active. About 26% were inconclusive and are not listed. The call rests on the fitted dose curve; in most records, active means well fitted inhibition curve with a large enough effect; inconclusive means small, poorly fitted or top-dose-only effect; inactive means flat fitted curve, though single readings scatter. The full list was thinned out, with actives kept by preference.
On the % scale 0 is the no-effect control and ±100 the full control effect; potency means the concentration at half of the fitted maximal effect.

The nature of this experiment: qHTS for Inhibitors of human tyrosyl-DNA phosphodiesterase 1 (TDP1): qHTS in cells in presence of CPT. Further: nearly all actives have a fitted effect of over 55% in size. Particulars: chicken DT40 Tdp1-/-;hTDP1 cells + 20 nM CPT, ATP luminescence, 48 h; series mostly up to 46.2 µM; activity change, negative = growth inhibition: at the top concentration. A digest of the protocol:
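Chicken DT40 Tdp1-/- cells stably complemented with human TDP1 were seeded at 400 cells/well in medium containing 20 nM camptothecin, exposed to pin-transferred compounds, and grown at 37 °C for at least 48 hr. Viability was read as ATP luminescence.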
(In qHTS, concentration-response curves come from the screen itself.)
In the case of `Cc1nn(C)cc1/C=C1\CCC/C(=C\c2cn(C)nc2C)C1=O`, the Potency is 15.8 µM (active).

As to `CNS(=O)(=O)c1ccc(NC(=O)Nc2ccc3c(c2)OCO3)cc1`, the “activity change, negative = growth inhibition” value was -8.43% (inactive).

For `CCc1nc2c(=O)[nH]cnc2o1`, the Potency entry was “inactive”.

For the compound `Cc1cccc(S(=O)(=O)N(C)C[C@@H]2OCc3cnnn3CCCC(=O)N([C@H](C)CO)C[C@@H]2C)c1`, the “activity change, negative = growth inhibition” value is 1.91% (inactive).

Turning to `O=C(CCn1nnnc1CN1CCOCC1)N1CCC(c2ccccc2Cl)C1` (stereo unspecified), the “activity change, negative = growth inhibition” value was -12.6% (inactive).

For `CC1CCC(NC(=O)CNC(=O)c2ccc3ccccc3c2)CC1` (stereo unspecified), the “activity change, negative = growth inhibition” value was -25.8% (inactive).

With `CCOC(=O)N1CCC(N2CCOc3ccc(CN4CCC(O)(c5cccnc5)CC4)cc3C2)CC1`, the “activity change, negative = growth inhibition” value is 7.91% (inactive).

Turning to `COc1cccc2cc(C(=O)N3CCN(C(=O)c4ccccc4)CC3)c(=O)oc12`, the “activity change, negative = growth inhibition” value was -16.3% (inactive).

For the compound `CCOC(=O)c1cnc2c(c(C)nn2CC)c1Cl`, the “activity change, negative = growth inhibition” value was 5.09% (inactive).

Regarding `COc1ccc(CCNC(=O)CN(C)S(=O)(=O)c2ccc3nc(C)sc3c2)cc1OC`, the “activity change, negative = growth inhibition” value is -27.7% (inactive).

For the compound `Cc1cc(Nc2ccc(C)c(C)c2)n2ncnc2n1`, the “activity change, negative = growth inhibition” value was -9.95% (inactive).

Turning to `CC(=O)NCCC(=O)Nc1nc(C)c(Cc2ccc3c(c2)OCO3)s1`, the “activity change, negative = growth inhibition” value was -1.58% (inactive).

Regarding `COc1ccc(CNC(=O)COC(=O)c2c(C)nn(-c3ccccc3)c2C)cc1OC`, the “activity change, negative = growth inhibition” value was -1.35% (inactive).

Turning to `O=S(=O)(/C=C/c1ccccc1)N1CCNCC1`, the “activity change, negative = growth inhibition” value is -4.52% (inactive).

`Cc1cc(C)cc(NC(=O)C(OC(=O)c2ccc(O)cc2)c2ccccc2)c1` (stereo unspecified): the Potency entry is “inactive”.

Take `CCOC(=O)c1ccc(NC(=O)Cn2c(=O)n(-c3ccc(C)cc3)c(=O)c3c2cnn3C)cc1`: the “activity change, negative = growth inhibition” value was -19.4% (inactive).

In the case of `CCOC(=O)[C@H](CCc1ccccc1)N[C@@H](C)C(=O)N1CC2(C[C@H]1C(=O)O)SCCS2`, the “activity change, negative = growth inhibition” value is -0.389% (inactive).

As for `Cc1cc(NC(=O)[C@H](C)NC(=O)c2ccco2)ccc1Br`, the “activity change, negative = growth inhibition” value was -7.75% (inactive).

With `CCN(CC)c1ccc(/C=N/NC(=O)c2cnccn2)c(O)c1`, the Potency is 5.17 µM (active).

As to `O=C(CCc1ccccc1)Nc1cccc(-c2nnc(-c3ccco3)o2)c1`, the Potency was 25.9 µM (active).

With `COc1ccc(NC(=O)COC(=O)Cn2c(C)nc3ccccc32)cc1OC`, the “activity change, negative = growth inhibition” value is -1.04% (inactive).

In the case of `CC1(C(=O)NCc2cccc3ccccc23)CCN1Cc1ccc(-c2ccccc2)o1` (stereo unspecified), the Potency is 23.1 µM (active).

For the compound `Cc1csc(-c2coc3cc(O[C@@H]4O[C@H](CO)[C@@H](O)[C@@H](O)[C@H]4O)ccc3c2=O)n1`, the activity change, negative = growth inhibition is 8.48% [at 9.04 µM] (inactive).

In the case of `COc1ccccc1NS(=O)(=O)c1ccc(C)c(C(=O)NCC(c2ccco2)N(C)C)c1` (stereo unspecified), the “activity change, negative = growth inhibition” value was 12.3% (inactive).

In the case of `CCOC(=O)C1CCN(S(=O)(=O)c2c(C)noc2C)CC1`, the “activity change, negative = growth inhibition” value is -0.368% (inactive).

In the case of `O=S1(=O)CC(N2CCN(c3ccccn3)CC2)CN1Cc1ccc(F)cc1` (stereo unspecified), the “activity change, negative = growth inhibition” value was -24.6% (inactive).

For `O=C(c1ccc(NS(=O)(=O)c2ccc3[nH]c(=O)[nH]c3c2)cc1)N1CCCCC1`, the “activity change, negative = growth inhibition” value is 5.76% (inactive).

For the compound `C=CCOc1cccc(C2NC(=O)c3ccccc3O2)c1` (stereo unspecified), the “activity change, negative = growth inhibition” value was 1.33% (inactive).

With `C/C(=N\NC(=O)c1ccccc1F)c1ccccn1`, the Potency was 3.26 µM (active).

With `COc1ccc(-c2cc(C)nc3nc(N)nn23)cc1`, the “activity change, negative = growth inhibition” value is -13.2% (inactive).

As to `CCCS(=O)(=O)N1CCN(C(=O)c2cccs2)CC1`, the “activity change, negative = growth inhibition” value was -5.54% (inactive).

In the case of `Cc1ccc(CSCC2Nc3ccc(C(=O)N4CCN(c5ccc(F)cc5)CC4)cc3NC2=O)cc1` (stereo unspecified), the Potency is 16.4 µM (active).

Take `CC(=O)NCC(=O)N1CCC(n2nccc2NC(=O)CCCc2ccccc2)CC1`: the “activity change, negative = growth inhibition” value was -1.7% (inactive).

On to `O=C(Cc1ccc(Cl)cc1)Nc1ccc2nn(-c3ccc(Cl)cc3)nc2c1`, for which the “activity change, negative = growth inhibition” value is -7.92% (inactive).

Turning to `COc1ccc(CCN(C(=O)COc2ccccc2)c2nc(-c3ccccc3)cs2)cc1OC`, the “activity change, negative = growth inhibition” value is -26.3% (inactive).

Take `COc1cc2c(cc1CNC[C@H]1O[C@@H](n3cnc(C(N)=O)n3)[C@H](O)[C@@H]1O)OCO2`: the “activity change, negative = growth inhibition” value was -13.9% (inactive).

Regarding `O=C(O)C1CCCCC1C(=O)N1CCN(S(=O)(=O)c2ccc(F)cc2)CC1` (stereo unspecified), the “activity change, negative = growth inhibition” value is 12.7% (inactive).

With `NC(=O)C1CCN(C(=O)c2ccc3c(=O)n(Cc4cccc(Br)c4)c(=S)[nH]c3c2)CC1`, the “activity change, negative = growth inhibition” value was -0.901% (inactive).

Regarding `CCN(CC)C(=O)[C@H]1CC(CC(=O)NCc2ccco2)C(=O)N2CCc3c([nH]c4ccccc34)[C@]12C` (stereo partly specified), the “activity change, negative = growth inhibition” value is -24.8% (inactive).

As for `O=C(COc1ccc([N+](=O)[O-])cc1)Nc1ccc(N2CCCC2)cc1`, the “activity change, negative = growth inhibition” value was -21.3% (inactive).

`CS(=O)(=O)N1CCN=C1SCc1ccc(F)cc1`: the “activity change, negative = growth inhibition” value was 19.6% (inactive).

Consider `CCN(CC)C(=O)C1=C(C)N(Cc2ccc(F)cc2)C(=O)C(CC(=O)NC2CCCC2)C1` (stereo unspecified), for which the “activity change, negative = growth inhibition” value was -16.9% (inactive).

As to `COc1ccc(CNC(=O)c2ccc3oc(C(C)C)nc3c2)cc1`, the “activity change, negative = growth inhibition” value was -27% (inactive).

With `O=C(O)C1C2C=CC(O2)C1C(=O)Nc1ccccn1` (stereo unspecified), the “activity change, negative = growth inhibition” value is -1.18% (inactive).

`Cc1ccc(C)c(NC(=O)CN(C)C(=O)c2ccc3ncsc3c2)c1`: the “activity change, negative = growth inhibition” value is -23% (inactive).

Turning to `COc1ccc(C(CNC(=O)COc2ccccc2OC)N2CCCCC2)cc1` (stereo unspecified), the “activity change, negative = growth inhibition” value is -14.9% (inactive).

As to `CN(C(=O)COC(=O)c1nc(Cl)ccc1Cl)C1CCS(=O)(=O)C1` (stereo unspecified), the “activity change, negative = growth inhibition” value is 4.88% (inactive).

Regarding `CN(CC(=O)Nc1ccccc1Cl)C(=O)COc1cccc2c1OC(C)(C)C2`, the Potency result was “inactive”.

For the compound `COc1cc(CNC(=O)c2cc3n(n2)CCCN(Cc2cccc(F)c2)C3=O)cc(OC)c1OC`, the Potency is 16.4 µM (active).

As to `CCCCNC(=O)c1ccc2c(c1)NC(=O)C(C(C)C)N2` (stereo unspecified), the “activity change, negative = growth inhibition” value is -22% (inactive).

As to `CCOc1ccc(-n2c(O)c(/C=N/Nc3nc(C)cc(C)n3)c3ccccc3c2=O)cc1`, the Potency is 2.59 µM (active).

For the compound `CC1(C(=O)Nc2cccc3c2CCCC3)CCN1C(=O)CCc1ccc(Cl)cc1Cl` (stereo unspecified), the Potency is 20.6 µM (active).

Turning to `O=C(COC(=O)c1ccc(F)cc1)Nc1ccc2c(c1)OCO2`, the “activity change, negative = growth inhibition” value was -13.4% (inactive).

Regarding `O=C(NC1Cc2ccccc2C1)c1cc(COc2cccc(C(F)(F)F)c2)on1`, the “activity change, negative = growth inhibition” value is -25.4% (inactive).

Turning to `O=C1N(Cc2ccccc2)c2ccc(Cl)cc2C1(O)c1c[nH]c2ccccc12` (stereo unspecified), the Potency was 23.1 µM (active).

On to `CNC[C@H]1Oc2c(NC(=O)C3CCCCC3)cccc2C(=O)N([C@H](C)CO)C[C@@H]1C`, for which the “activity change, negative = growth inhibition” value is 11.7% (inactive).

Regarding `CC1(C)C[C@H]2C3=CCC4[C@@]5(C)CC[C@H](O)[C@](C)(CO)C5CC[C@@]4(C)[C@]3(C)C[C@@H](O)[C@@]2(CO)[C@@H](O)[C@@H]1O` (stereo partly specified), the “activity change, negative = growth inhibition” value is -6.68% (inactive).

For `O=C(CNC(=O)N1CC(=O)Nc2ccccc21)Nc1ccc(Br)cc1F`, the “activity change, negative = growth inhibition” value was 6.9% (inactive).

For `O=C1CC2(CCCC2)Oc2ccc(Cl)cc21`, the “activity change, negative = growth inhibition” value is -14.3% (inactive).

For `O=C(COC(=O)c1cc(-c2cccs2)nn1-c1ccccc1)Nc1cc([N+](=O)[O-])ccc1Cl`, the “activity change, negative = growth inhibition” value was 8.85% (inactive).

Take `O=C(CN1CCCSc2ccccc21)N1CCN(S(=O)(=O)c2cccc(F)c2)CC1`: the Potency is 16.4 µM (active).

Consider `O=C(NCC1CCCO1)c1cc(-c2ccccc2)nc2ccccc12` (stereo unspecified), for which the “activity change, negative = growth inhibition” value is -17% (inactive).

`Cc1csc(NC(=O)Nc2ccccc2[N+](=O)[O-])n1`: the “activity change, negative = growth inhibition” value was 0.264% (inactive).

Consider `CCN(CC)c1nc(-c2ccccc2)cc(C(F)(F)F)c1C#N`, for which the “activity change, negative = growth inhibition” value was -4.95% (inactive).

For the compound `Cc1ccc(-n2ncc3c(N4CCN(c5ccc(F)cc5)CC4)ncnc32)c(C)c1`, the Potency was 11.6 µM (active).

Turning to `Cc1cccc(C)c1Nc1c(-c2ccccc2O)nc2ncccn12`, the Potency is 20.6 µM (active).
